Broadly, the AC50 is the concentration giving half of the maximal activity seen.

The structures appear in SMILES notation. Structures can show the parent of a compound that is named as a salt.

The test system of the assay is thyroid hormone receptor (endogenous TRα and TRβ). Details: species or system GH3-TRE-Luc (rat pituitary); GH3-TRE-Luc luciferase reporter, antagonist mode against 1 nM T3, loss of signal, qHTS. The note with it: read-out: Average AC50 (uM) GH3-TRE-Antag, antagonist mode, 1 nM T3, no GH3 cytotoxicity hit.
`C#C[C@]1(O)C=C[C@H]2[C@@H]3CCC4=CC(=O)CC[C@@H]4[C@H]3CC[C@@]21CC` [Gestodene]: the AC50 is 15.5 µM.
As to `Cc1oc(=O)oc1CN1CCN(c2cc3c(cc2F)c(=O)c(C(=O)O)c2n3C(C)S2)CC1` (stereo not shown) [Prulifloxacin], the AC50 was more than 50 µM.
As for `O=C1/C(=C/c2cccs2)CCC/C1=C\c1cccs1` [Tenylidone], the figure is 46.5 µM; as for `Cc1ccc(C(=O)C(C)CN2CCCCC2)cc1` (stereo not shown) [Tolperisone hydrochloride], more than 50 µM; as for `COc1ccc(Nc2ccccc2)c(C)c1` [4-Methoxy-2-methyl-N-phenylaniline], 52.5 µM.
In the case of `CS(=O)(=O)Nc1ccc([N+](=O)[O-])cc1Oc1ccccc1` [Nimesulide] it was more than 20 µM; in that of `CC(C)(C)NC(=O)[C@H]1CC[C@H]2[C@@H]3CC[C@H]4NC(=O)C=C[C@]4(C)[C@H]3CC[C@]12C` [Finasteride], more than 20 µM; in that of `Oc1ccc(-c2ccc(O)cc2)cc1` [4,4'-Biphenyldiol], 34.2 µM.
As for `CCCCc1c(C)nc(NCC)nc1OS(=O)(=O)N(C)C` [Bupirimate], the figure is more than 90 µM; as for `CCCC(=O)O[C@]1(C(=O)CCl)[C@@H](C)C[C@H]2[C@@H]3CCC4=CC(=O)C=C[C@]4(C)[C@@]3(F)C(=O)C[C@@]21C` [Clobetasone butyrate], 32.9 µM; as for `Cc1c(Nc2ncccc2C(=O)O)cccc1C(F)(F)F` [Flunixin meglumine], 2.85 µM.
In the case of `Cc1cc(C(C)(C)c2ccc(O)c(C)c2)ccc1O` [3,3'-Dimethylbisphenol A], the AC50 was determined as 33.1 µM.
For the molecule `Cc1ccc(/C(=C\CN2CCCC2)c2ccccn2)cc1` [Triprolidine], the AC50 turned out to be 21.5 µM.
As for `O=C(O)c1snc(Cl)c1Cl` [3,4-Dichloro-5-isothiazolecarboxylic acid], the AC50 was 51.4 µM.
As for `COc1ccccc1/C=C/C=O` [trans-2-Methoxycinnamaldehyde], the figure is 47.6 µM; as for `CCC(Cc1c(I)cc(I)c(N)c1I)C(=O)O` (stereo not shown) [Iopanoic acid], more than 20 µM; as for `CCCCN(CCCC)C(=O)N(CCCC)CCCC` [1,1,3,3-Tetrabutylurea], 22.2 µM.
As for `C#C[C@]1(O)CC[C@H]2[C@@H]3CCc4cc(OC)ccc4[C@H]3CC[C@@]21C` [Mestranol], the figure is 21.8 µM.
As for `CC(Oc1ccc(Oc2ncc(C(F)(F)F)cc2Cl)cc1)C(=O)O` (stereo not shown) [Haloxyfop], the figure is 58.9 µM.
For the molecule `CCCCCCCCCCCCCCC[C@H](O)[C@@H](N)CO` [Safingol], the AC50 was found to be 27.1 µM.
As to `COc1ccc(C(=O)c2ccc(O)cc2)c(OC)c1` [(2,4-dimethoxyphenyl)(4-hydroxyphenyl)methanone], the AC50 stood at 54.9 µM.
In the case of `C=CCCCCCCCCC=O` [Undec-10-enal] it was 75.3 µM; in that of `O=C(/C=C/c1ccccc1)OCc1ccccc1` [Benzyl cinnamate], more than 50 µM.
In the case of `O=[N+]([O-])c1c(Cl)c(Cl)c(Cl)c(Cl)c1Cl` [Pentachloronitrobenzene] it was more than 90 µM.
As for `c1ccc2c(c1)ccc1ccccc12` [Phenanthrene], the figure is 50.1 µM; as for `Cc1occc1SSc1ccoc1C` [Bis(2-methyl-3-furyl)disulfide], 65.9 µM; as for `CC(=O)O[C@H]1CC[C@@]2(C)C(=CC[C@@H]3[C@@H]2CC[C@]2(C)C(c4cccnc4)=CC[C@@H]32)C1` [Abiraterone acetate], 50 µM.
`Cc1nc2ccccn2c(=O)c1CCN1CCC(C(=O)c2ccc(F)cc2)CC1` [Pirenperone]: the AC50 amounted to 47 µM.
In the case of `C=CC(C)(CCC=C(C)C)OC(=O)/C=C/c1ccccc1` (stereo not shown) [Linalyl cinnamate] it was 73.9 µM; in that of `Sc1ccccc1` [Benzenethiol], 44.5 µM.
Regarding `CC1=C(C)S(=O)(=O)CCS1(=O)=O` [Dimethipin], the AC50 was found to be 86.8 µM.
In the case of `Nc1ccccc1N` [1,2-Phenylenediamine dihydrochloride], the AC50 was found to be 92.5 µM.
In the case of `CCCCCC(C=O)=Cc1ccccc1` [Pentylcinnamaldehyde] it was more than 50 µM; in that of `CCCc1c(OCCCOc2ccc(OCC(=O)O)cc2)ccc(C(C)=O)c1O` [4-[3-(4-Acetyl-3-hydroxy-2-propylphenoxy)propoxy]phenoxy-acetic acid], 85.9 µM.
As for `CC1=CC[C@H](C(C)C)C=C1` [(R)-alpha-Phellandrene], the figure is 54.5 µM.
In the case of `Clc1cc(C(Cl)(Cl)Cl)cnc1Cl` [2,3-Dichloro-5-(trichloromethyl)pyridine] it was 40.5 µM.
On to `S=C(NC1CCCCC1)NC1CCCCC1` [N,N'-Dicyclohexylthiourea], for which the AC50 came out at 58.2 µM.
As for `C/C=C\C/C=C/CCCCCCCCOC(C)=O` [(9E,12Z)-9,12-Tetradecadien-1-ol acetate], the figure is 68.2 µM; as for `OCCCCCCCCCCCCBr` [12-Bromo-1-dodecanol], 85.6 µM; as for `O=C(O)c1cccc(-c2noc(-c3ccccc3F)n2)c1` [Ataluren], 10.8 µM.

(Values after article PMC6792352, “Limited Chemical Structural Diversity Found to Modulate Thyroid Hormone Receptor in the Tox21 Chemical Library” (Environmental Health Perspectives, 2019).)
